Results on 54 sequences are retold here after the supplement of paper PMC3334620.

Whole data set: some 33,000 sequences, median “E-score (-0.5 to 0.5)” near -0.0034, cut for the highest 2% near 0.25. The sample holds the highest values, similar sequences and a random draw of the others, so the mix is not that of the screen.

The test has as its target T1, Yap3 (UniProt P38749).
T1 sequence: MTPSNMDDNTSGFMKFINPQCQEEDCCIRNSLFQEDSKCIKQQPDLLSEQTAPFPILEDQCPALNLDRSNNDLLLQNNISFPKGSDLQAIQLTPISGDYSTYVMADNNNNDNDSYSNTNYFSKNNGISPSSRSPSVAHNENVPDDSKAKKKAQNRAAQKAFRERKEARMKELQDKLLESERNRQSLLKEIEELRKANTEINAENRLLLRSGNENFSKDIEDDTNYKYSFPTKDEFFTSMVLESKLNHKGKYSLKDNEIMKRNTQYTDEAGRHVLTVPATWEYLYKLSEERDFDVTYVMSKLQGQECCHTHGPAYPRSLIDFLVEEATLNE
Nature of the test: PBM E-score (8-mer binding enrichment) (E-score (-0.5 to 0.5)); higher = stronger / more preferred TF binding. Conditions: protein concentration: 100 nM; construct: GST-full length. Summed up:
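Bound GST-tagged yeast transcription factors, applied at about 100-200 nM to double-stranded universal all-10-mer Agilent arrays, were detected with fluorescent anti-GST. Scans were normalised with masliner. A modified Wilcoxon-Mann-Whitney statistic, the E-score, was assigned to each ungapped eight-base word pooled with its reverse complement by the Universal PBM Analysis Suite.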
As for AACAGAAA, the “PBM E-score” value was 0.157.

ACATGGGT: the “PBM E-score” value stood at -0.0457.

As for CAAGGATG, the “PBM E-score” value was -0.0177.

As to CAATATAA, the “PBM E-score” value was 0.307.

For AGGTATGG, the “PBM E-score” value was -0.0324.

As for AAACATAC, the “PBM E-score” value was 0.0457.

Turning to GGTAAATA, the “PBM E-score” value stood at 0.111.

In the case of TAAAACAA, the “PBM E-score” value stood at 0.0703.

For the sequence ACATTACT, the “PBM E-score” value amounted to 0.213.

As for TAAAGTGA, the “PBM E-score” value turned out to be 0.263.

Take CGGTAAAA: the “PBM E-score” value was 0.114.

For AGAATTTA, the “PBM E-score” value turned out to be 0.276.

With CGTGAGTA, the “PBM E-score” value was -0.0244.

With GTATTCAC, the “PBM E-score” value worked out at 0.113.

Regarding ATATAAAA, the “PBM E-score” value stood at 0.249.

CGAGCTGA: the “PBM E-score” value came to 0.081.

For AAGAACAC, the “PBM E-score” value is 0.147.

AATCGAAA: the “PBM E-score” value worked out at 0.0602.

As for CTCACGAA, the “PBM E-score” value amounted to 0.05.

Turning to AATGTTGC, the “PBM E-score” value was 0.0681.

Regarding CAAATCTC, the “PBM E-score” value stood at 0.0919.

As to GTCTGCAA, the “PBM E-score” value amounted to -0.0254.

CAATATAC: the “PBM E-score” value was 0.112.

In the case of CCCACACA, the “PBM E-score” value stood at -0.0183.

For AAGCCTGG, the “PBM E-score” value was -0.0378.

Take CTGTATTA: the “PBM E-score” value was 0.258.

Consider ATATTTAC, for which the “PBM E-score” value is 0.208.

On to ACTAATAG, for which the “PBM E-score” value worked out at 0.244.

As to TATATAAA, the “PBM E-score” value came to 0.274.

Take ATACAAAA: the “PBM E-score” value is 0.284.

As for CCTAATTC, the “PBM E-score” value is 0.036.

On to ATTAATTG, for which the “PBM E-score” value is 0.245.

On to GTCAAGTA, for which the “PBM E-score” value was -0.12.

Regarding AAAATACT, the “PBM E-score” value was found to be 0.0626.

With ATTAGGTA, the “PBM E-score” value was found to be 0.167.

In the case of CTTTATAC, the “PBM E-score” value was 0.114.

Consider TCGATCCA, for which the “PBM E-score” value was -0.0884.

Regarding CTCTATAA, the “PBM E-score” value came out at 0.0647.

On to CACATGTA, for which the “PBM E-score” value came out at 0.109.

For the sequence TTTACAAA, the “PBM E-score” value was 0.262.

Take GAATTGCA: the “PBM E-score” value was 0.101.

For TAGTAAGA, the “PBM E-score” value is 0.227.

Regarding AGGATTGA, the “PBM E-score” value is 0.129.

Turning to CGAATATC, the “PBM E-score” value stood at 0.154.

Regarding CAAGCTAG, the “PBM E-score” value is -0.0475.

As for CAAATAAG, the “PBM E-score” value was -0.0581.

Consider GCTTATTA, for which the “PBM E-score” value came to 0.232.

Consider AGCTTGAC, for which the “PBM E-score” value is -0.0896.

Turning to CCTAATAA, the “PBM E-score” value was found to be 0.146.

Regarding AATTAATC, the “PBM E-score” value was 0.0963.

ATGTGGAC: the “PBM E-score” value was -0.0215.

Take CGGAAGAC: the “PBM E-score” value was determined as -0.00677.

CTATCAAG: the “PBM E-score” value turned out to be 0.067.

ACTCTGCC: the “PBM E-score” value was determined as -0.104.
